# In all, about 33,000 sequences were measured (“E-score (-0.5 to 0.5)”: median about -0.041, highest 2% from about 0.37 on). The list comes from a sample in which the highest values are over-represented; it also holds similar and randomly drawn sequences.
# Target: T1, Ecm22 (UniProt Q05958)
# T1 sequence: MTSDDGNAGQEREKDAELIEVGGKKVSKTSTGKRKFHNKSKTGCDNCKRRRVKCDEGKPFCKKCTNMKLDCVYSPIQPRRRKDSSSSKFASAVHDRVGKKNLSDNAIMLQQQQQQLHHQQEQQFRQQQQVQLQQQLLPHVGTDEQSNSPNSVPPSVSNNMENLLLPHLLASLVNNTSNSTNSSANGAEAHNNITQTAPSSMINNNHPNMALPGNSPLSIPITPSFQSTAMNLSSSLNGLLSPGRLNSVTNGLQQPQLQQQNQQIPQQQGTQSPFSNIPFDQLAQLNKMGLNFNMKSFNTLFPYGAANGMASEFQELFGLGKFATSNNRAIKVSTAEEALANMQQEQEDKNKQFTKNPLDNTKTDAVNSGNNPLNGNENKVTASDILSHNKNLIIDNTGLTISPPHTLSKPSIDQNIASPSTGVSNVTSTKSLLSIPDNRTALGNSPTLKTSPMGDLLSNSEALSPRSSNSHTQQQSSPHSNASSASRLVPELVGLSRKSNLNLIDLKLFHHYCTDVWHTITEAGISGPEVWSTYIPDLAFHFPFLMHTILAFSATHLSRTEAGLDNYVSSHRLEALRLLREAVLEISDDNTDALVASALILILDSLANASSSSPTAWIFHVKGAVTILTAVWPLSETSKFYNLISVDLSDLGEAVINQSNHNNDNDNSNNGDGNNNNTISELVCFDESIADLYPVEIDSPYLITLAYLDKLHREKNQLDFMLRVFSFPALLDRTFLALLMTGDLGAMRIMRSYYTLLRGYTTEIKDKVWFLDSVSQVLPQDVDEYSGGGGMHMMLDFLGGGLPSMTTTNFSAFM
# Test: PBM E-score (8-mer binding enrichment) (E-score (-0.5 to 0.5)); higher = stronger / more preferred TF binding
# Conditions: protein concentration: 200 nM; construct: GST-full length
# Method: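 Universal 'all 10-mer' protein binding microarrays (Agilent AMADID 015681) probed with GST-tagged S. cerevisiae TFs (full-length or DBD) made by in vitro transcription/translation (PURExpress), about 100-200 nM. Bound TF was detected with fluorescent anti-GST. Each ungapped 8-mer (which stands for itself and its reverse complement) is scored by the PBM enrichment score (E-score), a modified Wilcoxon-Mann-Whitney statistic from -0.5 to +0.5, computed with the Universal PBM Analysis Suite. Scale: above 0.35 generally sequence-specific binding.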
row,Sequence,PBM E-score
1,AAGCGGTA,0.145
2,AGGATTAG,-0.0677
3,GGTACAAC,0.0714
4,CATTCGTC,0.112
5,ATTTCTGA,-0.286
6,AAGTACGC,0.0885
7,CCGAGGAA,0.0818
8,AGTCCCAA,-0.193
9,GGACGTAC,0.126
10,CGCGGCAC,0.0802
11,GAAAACGA,0.306
12,GGAAACAA,0.0422
13,AGCGTTTA,0.168
14,TACGACGA,0.469
15,AGGAATAT,0.06
16,AGTTTAGA,-0.186
17,CTTACGCA,0.0308
18,ACGTATCA,0.281
19,CATATCCA,-0.0799
20,AGGTCTAT,0.0387
21,AGACCACG,-0.221
22,CTCTCGTC,0.0625
23,ATCTTTTA,0.0457
24,GAGTTGAA,0.04
25,ATACGAGG,0.488

row,Sequence,PBM E-score
1,TACGATGA,0.438
2,ACGAATTC,0.269
3,CCACGACC,0.00845
4,ACCAGAAG,-0.0736
5,AACGACTA,0.372
6,CCATCGTC,0.00759
7,GGAAAATA,0.0993
8,GCACGAGA,0.127
9,AGATCGAA,-0.0769
10,AGGCAACT,-0.02
11,GACTCGCA,0.151
12,CCGTAAGA,0.164
13,GGCTCCTA,-0.159
14,ACCACAAC,0.0744
15,CCAACCAA,-0.0915
16,GAGCCACA,-0.0887
17,GTCCCCCA,-0.157
18,ACGAGGTA,0.413
19,GCACGGAA,-0.094
20,AATCGAGC,0.237
21,ATACGAAA,0.463
22,TGTATAAA,0.172
23,AGTATAAA,0.241
24,GAAGAAGC,-0.234
25,ATTCGTCC,0.0925

row,Sequence,PBM E-score
1,ACTCCAAC,-0.175
2,CACGTACA,0.216
3,CACTCGTA,0.458
4,CAACGAAA,0.278
5,ACTCACGG,0.034
6,CTGCGGGA,-0.163
7,CCATTGGA,-0.162
8,ATCATCAT,0.0455
9,GCGTTCCA,0.141
10,AAGTCGTC,0.139
11,AACGACTT,0.336
12,GAACCTTC,-0.126
13,GAGTCGGA,0.0868
14,AATATACG,0.461
15,ACTGGATG,-0.18
16,CCCTCTCC,-0.358
17,CCACGAGA,-0.117
18,ATGCTGAG,-0.31
19,AGTGTACA,-0.0734
20,GACGATAA,0.0921
21,ATCCCAGC,-0.0508
22,AGAACGAG,0.45
23,CCACGGAG,-0.163
24,ACATCGTC,0.0184
25,CTTTCGCA,0.00706

row,Sequence,PBM E-score
1,CGCGTACA,0.269
2,AAGGTACC,-0.0364
3,ACGTATCG,0.192
4,CGAACGCC,0.0398
5,GTATCGTA,0.421
6,AAACTGAC,0.00573
7,ATAGTACC,0.00552
8,GAGGGATC,-0.0216
9,ATTCCCAG,-0.0258
10,AACGACGC,0.448
11,ACGAACGA,0.447
12,GCTCGTTA,0.373
13,ATGAGGTG,-0.127
14,ACGTTCAA,0.188
15,CCGTATAC,0.456
16,GATTCGTA,0.45
17,CGTTTGGA,0.366
18,TATACGCA,0.415
19,GCTGCGAA,0.0942
20,ATTTGAAC,0.0528
21,CTTCGGCC,-0.151
22,GATACTTA,-0.131
23,AGACGGCG,-0.0146
24,AGACTTAT,-0.104
25,AAACTCCG,-0.112

row,Sequence,PBM E-score
1,AATCTGGA,-0.119
2,CGTTGTGC,0.116
3,ATGCGAGA,0.302
4,CCGAACCA,-0.0831
5,GCCGTTGA,-0.138
6,GATCCGGC,-0.0487
7,TCGCACCA,0.324
8,CCGACGTA,0.208
9,GAGTACAA,0.0511
10,GCAGCCGC,-0.0784
11,AGTATAAG,0.109
12,ACGAGAGA,0.353
13,AATTCAGT,-0.189
14,TCGTACAA,0.49
15,GGGTCGGA,0.135
16,ACGAACCG,0.368
17,GTCCGAGA,0.253
18,CACGTAGC,-0.026
19,ACGAGTGG,0.331
20,CCCGTCCG,-0.309
21,GGTTAAAC,0.116
22,AAGACGTC,0.00719
23,ATACGATG,0.472
24,GCCGAGAC,-0.0241
25,ACGGCGAT,0.377

row,Sequence,PBM E-score
1,CATGCGGG,-0.05
2,ACGATACG,0.383
3,GACGACGC,0.145
4,CGAAACGC,0.0992
5,TCAACGAA,0.187
6,AAAACGTA,0.164
7,CAAACGAC,0.442
8,CGCACGAA,0.175
9,ACTCCGTG,-0.233
10,GATATGCC,-0.108
11,CACCATGG,-0.173
12,ATAACGGC,0.146
13,AACAACTT,-0.092
14,CTCGTTAC,0.371
15,GACGACGA,0.0563
16,AACTGTTC,-0.177
17,ACCCCCCA,-0.296
18,CGATACGA,0.454
19,CGTACCCA,0.406
20,GCGTATCA,0.114
21,ATACAGAG,-0.0254
22,AACGACCG,0.407
23,CTGACGTA,0.132
24,ACGAGCGT,0.389
25,CCGACGTC,0.138

row,Sequence,PBM E-score
1,TGTACACA,0.0209
2,TAGGGAAA,-0.0897
3,AACGATAG,0.345
4,AACGAATT,0.36
5,ACGAACGT,0.307
6,GAACTTGC,-0.0845
7,AACGACCA,0.424
8,GGTATAAC,0.0372
9,CACGAAGA,0.226
10,ATTGTACC,0.00485
11,CGTTCCAA,0.365
12,AAACACCG,0.14
13,ATAGTGCC,0.0559
14,CCTTCCCG,-0.043
15,ATGAGAGA,-0.0934
16,GCAGGACA,-0.0743
17,CATATACA,0.0321
18,CTCGTTTC,0.453
19,CTGACCCA,-0.312
20,ATGGAACC,-0.0738
21,GACCCGGA,-0.17
22,ATGCCATA,0.0201

# Source: the supplement of paper PMC3334620
